Laboratory results from PubChem BioAssay AID1159580 (chemical genetic matrix, 2015).
Among all 5,500 compounds or so, about 2,000 (36%) were called active. Inconclusive results (about 18%) are left out. No stated cut-off is given here; in the data, active means normalized growth mostly below about 0.91 (no sharp cut-off); inconclusive means no clear call, values can overlap the other calls; inactive means mostly above about 0.92. Some of the results follow.

Experiment: chemical genetic growth profiling, strain panel (AID 1159580);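 further: tested at 20 µM; growth read once vehicle control cultures reached saturation at 30 °C; 1 = growth at the plate median or of vehicle wells; lower values mean less growth of the strain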
Settings: growth OD
[1] = S. cerevisiae deletion strains, locus YDR150W, strain NUM1, hits give low values
[2] = S. cerevisiae deletion strains, locus YGR078C, strain PAC10, hits give low values
[3] = S. cerevisiae deletion strains, locus YJR075W, strain HOC1, hits give low values
[4] = S. cerevisiae deletion strains, locus YMR263W, strain SAP30, hits give low values
[5] = S. cerevisiae deletion strains, locus YPL055C, strain LGE1, hits give low values
[6] = S. cerevisiae deletion strains, locus YDL101C, strain DUN1, hits give low values
[7] = S. cerevisiae deletion strains, locus YHR030C, strain SLT2, hits give low values

Measured: normalized growth

Nc1ncnc2c1nc(Br)n2C1OC2COP(=O)(O)O[C@@H]2C1O (stereo partly specified)
inactive: S. cerevisiae deletion strains, locus YAL040C, strain CLN3, hits give low values 0.986 | [1] 0.999 | S. cerevisiae deletion strains, locus YER002W, strain NOP16, hits give low values 0.996 | [2] 1.01 | [3] 1 | [4] 0.999 | S. cerevisiae deletion strains, locus YNL175C, strain NOP13, hits give low values 0.986 | S. cerevisiae deletion strains, locus YNL197C, strain WHI3, hits give low values 1.02 | S. cerevisiae deletion strains, locus YNL224C, strain SQS1, hits give low values 0.999 | S. cerevisiae deletion strains, locus YOR083W, strain WHI5 (second series), hits give low values 1.02 | [5] 1.01

O/N=C\c1sccc1Oc1ccccc1
inactive: S. cerevisiae deletion strains, locus YAL013W, strain DEP1, hits give low values 0.964 | S. cerevisiae deletion strains, locus YBR229C, strain ROT2, hits give low values 0.958 | S. cerevisiae deletion strains, locus YCL061C, strain MRC1, hits give low values 0.942 | [6] 0.926 | [1] 0.953 | [2] 0.952 | [7] 0.729 | S. cerevisiae deletion strains, locus YHR087W, strain rtc3, hits give low values 1.01 | S. cerevisiae deletion strains, locus YJL187C, strain SWE1, hits give low values 1.01 | S. cerevisiae deletion strains, locus YJR043C, strain POL32, hits give low values 1 | [3] 0.978 | S. cerevisiae deletion strains, locus YLR039C, strain RIC1, hits give low values 0.954 | S. cerevisiae deletion strains, locus YLR058C, strain SHM2 (second series), hits give low values 0.997 | S. cerevisiae deletion strains, locus YLR085C, strain ARP6, hits give low values 0.911 | S. cerevisiae deletion strains, locus YLR262C, strain YPT6, hits give low values 0.931 | S. cerevisiae deletion strains, locus YML094W, strain GIM5, hits give low values 0.927 | S. cerevisiae deletion strains, locus YMR219W, strain ESC1, hits give low values 0.977 | [4] 0.968 | S. cerevisiae deletion strains, locus YNL128W, strain TEP1, hits give low values 0.98 | S. cerevisiae deletion strains, locus YNL298W, strain CLA4 (second series), hits give low values 0.962 | S. cerevisiae deletion strains, locus YNL322C, strain KRE1, hits give low values 0.988 | S. cerevisiae deletion strains, locus YNR030W, strain Alg12, hits give low values 0.932 | S. cerevisiae deletion strains, locus YOL006C, strain TOP1, hits give low values 0.795 | [5] 0.98 | S. cerevisiae deletion strains, locus YPL241C, strain CIN2, hits give low values 0.917 | S. cerevisiae deletion strains, locus YPR135W, strain CTF4, hits give low values 0.648 | S. cerevisiae strains, strain wild type, hits give low values 0.953
active: S. cerevisiae deletion strains, locus YEL061C, strain CIN8, hits give low values 0.869 | S. cerevisiae deletion strains, locus YNL153C, strain GIM3, hits give low values 0.905

Clc1ccc(N/N=C\c2sccc2Oc2ccccc2)cc1
active: S. cerevisiae deletion strains, locus YDL214C, strain PRR2, hits give low values 0.335 | S. cerevisiae deletion strains, locus YDR477W, strain SNF1, hits give low values 0.275 | S. cerevisiae deletion strains, locus YER123W, strain YCK3, hits give low values 0.184 | S. cerevisiae deletion strains, locus YER133W, strain GLC7, hits give low values 0.345 | S. cerevisiae deletion strains, locus YFR019W, strain FAB1, hits give low values 0.313 | S. cerevisiae deletion strains, locus YGR040W, strain KSS1, hits give low values 0.268 | S. cerevisiae deletion strains, locus YGR052W, strain FMP48, hits give low values 0.21 | S. cerevisiae deletion strains, locus YGR092W, strain DBF2, hits give low values 0.115 | [7] 0.125 | S. cerevisiae deletion strains, locus YHR079C, strain IRE1, hits give low values 0.474 | S. cerevisiae deletion strains, locus YHR082C, strain KSP1, hits give low values 0.361 | S. cerevisiae deletion strains, locus YHR205W, strain SCH9, hits give low values 0.43 | S. cerevisiae deletion strains, locus YJL095W, strain BCK1, hits give low values 0.125 | S. cerevisiae deletion strains, locus YJL157C, strain FAR1, hits give low values 0.316 | S. cerevisiae deletion strains, locus YJR066W, strain TOR1 (second series), hits give low values 0.423 | S. cerevisiae deletion strains, locus YJR066W, strain TOR1, hits give low values 0.241 | S. cerevisiae deletion strains, locus YKL048C, strain ELM1, hits give low values 0.468 | S. cerevisiae deletion strains, locus YKL067W, strain YNK1, hits give low values 0.303 | S. cerevisiae deletion strains, locus YKL101W, strain HSL1, hits give low values 0.353 | S. cerevisiae deletion strains, locus YKL203C, strain TOR2, hits give low values 0.34 | S. cerevisiae deletion strains, locus YLR113W, strain HOG1, hits give low values 0.275 | S. cerevisiae deletion strains, locus YLR133W, strain CKI1, hits give low values 0.28 | S. cerevisiae deletion strains, locus YLR403W, strain SFP1, hits give low values 0.242 | S. cerevisiae deletion strains, locus YML070W, strain DAK1, hits give low values 0.293 | S. cerevisiae deletion strains, locus YMR205C, strain PFK2 (second series), hits give low values 0.47 | S. cerevisiae deletion strains, locus YNL020C, strain ARK1, hits give low values 0.382 | S. cerevisiae deletion strains, locus YNL183C, strain NPR1, hits give low values 0.393 | S. cerevisiae deletion strains, locus YNL307C, strain MCK1 (second series), hits give low values 0.147 | S. cerevisiae deletion strains, locus YOL136C, strain PFK27, hits give low values 0.312 | S. cerevisiae deletion strains, locus YOR061W, strain CKA2, hits give low values 0.19 | S. cerevisiae deletion strains, locus YOR119C, strain RIO1, hits give low values 0.299 | S. cerevisiae deletion strains, locus YOR231W, strain MKK1, hits give low values 0.477 | S. cerevisiae deletion strains, locus YPL031C, strain PHO85, hits give low values 0.295 | S. cerevisiae deletion strains, locus YPL153C, strain RAD53, hits give low values 0.279 | S. cerevisiae deletion strains, locus YPL204W, strain HRR25, hits give low values 0.338 | S. cerevisiae deletion strains, locus YPL256C, strain CLN2, hits give low values 0.275
inactive: S. cerevisiae deletion strains, locus YAR019C, strain CDC15, hits give low values 0.971 | S. cerevisiae deletion strains, locus YBL105C, strain PKC1, hits give low values 0.979 | S. cerevisiae deletion strains, locus YBR135W, strain CKS1, hits give low values 0.966 | S. cerevisiae deletion strains, locus YBR136W, strain MEC1, hits give low values 0.963 | S. cerevisiae deletion strains, locus YBR160W, strain CDC28, hits give low values 0.965 | S. cerevisiae deletion strains, locus YDL017W, strain CDC7, hits give low values 0.974 | S. cerevisiae deletion strains, locus YDL028C, strain MPS1, hits give low values 0.968 | [6] 0.951 | S. cerevisiae deletion strains, locus YDL108W, strain KIN28, hits give low values 0.969 | S. cerevisiae deletion strains, locus YDL132W, strain cdc53, hits give low values 0.964 | S. cerevisiae deletion strains, locus YDR052C, strain DBF4, hits give low values 0.95 | S. cerevisiae deletion strains, locus YDR054C, strain cdc34, hits give low values 0.963 | S. cerevisiae deletion strains, locus YDR226W, strain ADK1, hits give low values 0.96 | S. cerevisiae deletion strains, locus YFL009W, strain cdc4, hits give low values 0.968 | S. cerevisiae deletion strains, locus YFL029C, strain CAK1, hits give low values 0.959 | S. cerevisiae deletion strains, locus YFR003C, strain YPI1, hits give low values 0.975 | S. cerevisiae deletion strains, locus YFR028C, strain CDC14, hits give low values 0.965 | S. cerevisiae deletion strains, locus YIL147C, strain SLN1, hits give low values 0.969 | S. cerevisiae deletion strains, locus YJL128C, strain PBS2, hits give low values 0.864 | S. cerevisiae deletion strains, locus YJR016C, strain ILV3, hits give low values 0.947 | S. cerevisiae deletion strains, locus YKL193C, strain SDS22, hits give low values 0.968 | S. cerevisiae deletion strains, locus YMR001C, strain CDC5, hits give low values 0.972 | S. cerevisiae deletion strains, locus YMR277W, strain FCP1, hits give low values 0.977 | S. cerevisiae deletion strains, locus YNL006W, strain LST8, hits give low values 0.968 | S. cerevisiae deletion strains, locus YNL161W, strain CBK1, hits give low values 0.974 | S. cerevisiae deletion strains, locus YNL207W, strain RIO2, hits give low values 0.969 | S. cerevisiae deletion strains, locus YNL222W, strain SSU72, hits give low values 0.966 | S. cerevisiae deletion strains, locus YOL078W, strain AVO1, hits give low values 0.97 | S. cerevisiae deletion strains, locus YOR329C, strain SCD5, hits give low values 0.978 | S. cerevisiae deletion strains, locus YPL209C, strain IPL1, hits give low values 0.977 | S. cerevisiae deletion strains, locus YPR025C, strain CCL1, hits give low values 0.963 | S. cerevisiae deletion strains, locus YPR106W, strain ISR1, hits give low values 0.967 | S. cerevisiae deletion strains, locus YPR111W, strain DBF20, hits give low values 0.963 | S. cerevisiae deletion strains, strain NNK1, hits give low values 0.979 | S. cerevisiae deletion strains, strain TSCII, hits give low values 0.966
